Test results taken from PubChem BioAssay (NCI).
About 83,000 compounds went through this panel and 20% of them were active in at least one assay; those are over-represented in the sample as a whole.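 How to read the values: 0–100, growth inhibition (40 = 60% inhibited); 0, no net growth; -100 to 0, cell death (-40 = 40% of starting cells died; -100 = all dead).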

Key:
Test in all cases: NCI-60 one-dose screen, 48 h (100 = growth as untreated, 0 = no growth, -100 = all killed); active = growth percent below 10; inactive = the rest
DU-145 prostate = settings: 10 µM
K-562 leukemia = settings: 10 µM
MALME-3M melanoma = settings: 10 µM
MDA-MB-231 breast = settings: 10 µM
RXF 393 renal = settings: 10 µM
SF-268 CNS = settings: 10 µM
SF-295 CNS = settings: 10 µM
SF-539 CNS = settings: 10 µM
UACC-257 melanoma = settings: 10 µM
M14 melanoma = settings: 10 µM
HCT-15 colon = settings: 10 µM
SNB-75 CNS = settings: 10 µM
SNB-19 CNS = settings: 10 µM
U251 CNS = settings: 10 µM
SK-MEL-5 melanoma = settings: 10 µM
UACC-62 melanoma = settings: 10 µM unless noted
LOX IMVI melanoma = settings: 10 µM
SK-MEL-28 melanoma = settings: 10 µM
PC-3 prostate = settings: 10 µM
HT29 colon = settings: 10 µM

Measured: growth

O=C(NCO)c1ccccc1
inactive: DU-145 prostate 99.8% | K-562 leukemia 94.5% | MALME-3M melanoma 91.3% | MDA-MB-231 breast 117% | RXF 393 renal 119% | SF-268 CNS 103% | SF-295 CNS 110% | SF-539 CNS 108% | UACC-257 melanoma 111% | M14 melanoma 106% | HCT-15 colon 101% | SNB-75 CNS 89.8% | SNB-19 CNS 107% | U251 CNS 105% | SK-MEL-5 melanoma 111% | UACC-62 melanoma 93.8% | LOX IMVI melanoma 105% | SK-MEL-28 melanoma 105%

CCCCC(O)c1ccccc1 (centres undefined)
inactive: DU-145 prostate 108% | K-562 leukemia 94% | MALME-3M melanoma 102% | MDA-MB-231 breast 116% | RXF 393 renal 107% | SF-268 CNS 98.6% | SF-295 CNS 104% | SF-539 CNS 106% | UACC-257 melanoma 101% | M14 melanoma 109% | HCT-15 colon 102% | SNB-75 CNS 92.2% | SNB-19 CNS 110% | U251 CNS 98.4% | PC-3 prostate 97.9% | UACC-62 melanoma 108% | LOX IMVI melanoma 96.4% | SK-MEL-28 melanoma 119%

Cc1cc(=O)n(-c2ccc(F)cc2)[nH]1
inactive: DU-145 prostate 109% | K-562 leukemia 99.1% | MALME-3M melanoma 102% | MDA-MB-231 breast 105% | RXF 393 renal 93.5% | SF-268 CNS 101% | SF-295 CNS 86.8% | SF-539 CNS 90.8% | UACC-257 melanoma 103% | M14 melanoma 108% | HCT-15 colon 89.6% | SNB-75 CNS 88.5% | SNB-19 CNS 103% | PC-3 prostate 90% | SK-MEL-5 melanoma 97.5% | UACC-62 melanoma 101%

CCCCOC(OCCCC)c1ccccc1
inactive: DU-145 prostate 112% | K-562 leukemia 107% | MALME-3M melanoma 132% | MDA-MB-231 breast 112% | RXF 393 renal 128% | SF-268 CNS 96.5% | SF-295 CNS 111% | SF-539 CNS 91.8% | UACC-257 melanoma 109% | M14 melanoma 113% | HT29 colon 102% | SNB-75 CNS 88.9% | SNB-19 CNS 95.4% | U251 CNS 109% | PC-3 prostate 98.7% | SK-MEL-5 melanoma 103% | UACC-62 melanoma 97.2% | LOX IMVI melanoma 92.7%

Cc1nc2c(ccc3ccccc32)s1
inactive: DU-145 prostate 123% | K-562 leukemia 115% | MALME-3M melanoma 110% | MDA-MB-231 breast 107% | RXF 393 renal 116% | SF-268 CNS 116% | SF-295 CNS 104% | SF-539 CNS 100% | UACC-257 melanoma 101% | M14 melanoma 98.5% | HCT-15 colon 110% | SNB-75 CNS 108% | SNB-19 CNS 107% | U251 CNS 99.3% | PC-3 prostate 99.7% | SK-MEL-5 melanoma 112% | UACC-62 melanoma 107% | LOX IMVI melanoma 98.4% | SK-MEL-28 melanoma 105%

COc1nc(N)nc2c1ncn2C1OC(CO)CC1O (centres undefined)
inactive: DU-145 prostate 110% | K-562 leukemia 101% | MALME-3M melanoma 100% | MDA-MB-231 breast 112% | RXF 393 renal 112% | SF-268 CNS 108% | SF-295 CNS 113% | SF-539 CNS 45.6% | UACC-257 melanoma 111% | M14 melanoma 104% | HCT-15 colon 101% | SNB-75 CNS 89.7% | SNB-19 CNS 103% | SK-MEL-5 melanoma 105% | UACC-62 melanoma 100% | LOX IMVI melanoma 107% | SK-MEL-28 melanoma 108%

N#Cc1c(N)sc(=S)c2c1CCCC2
inactive: DU-145 prostate 113% | K-562 leukemia 113% | MALME-3M melanoma 119% | MDA-MB-231 breast 111% | RXF 393 renal 118% | SF-268 CNS 104% | SF-295 CNS 110% | SF-539 CNS 110% | UACC-257 melanoma 110% | M14 melanoma 116% | HCT-15 colon 104% | SNB-75 CNS 104% | SNB-19 CNS 105% | U251 CNS 107% | PC-3 prostate 100% | SK-MEL-5 melanoma 114% | UACC-62 melanoma 114% | LOX IMVI melanoma 99.4% | SK-MEL-28 melanoma 112%

CCN(CC)C(=O)/C=C(/C)c1ccccc1
inactive: DU-145 prostate 117% | K-562 leukemia 107% | MALME-3M melanoma 111% | MDA-MB-231 breast 108% | RXF 393 renal 96.7% | SF-268 CNS 104% | SF-295 CNS 100% | SF-539 CNS 107% | UACC-257 melanoma 110% | M14 melanoma 104% | HCT-15 colon 104% | SNB-75 CNS 93.2% | SNB-19 CNS 105% | U251 CNS 105% | PC-3 prostate 93.4% | SK-MEL-5 melanoma 90.1% | UACC-62 melanoma 103% | LOX IMVI melanoma 98.7% | SK-MEL-28 melanoma 106%

CCOC(=O)c1[nH]c(C)c(C(=O)O)c1C
inactive: DU-145 prostate 114% | K-562 leukemia 102% | MALME-3M melanoma 122% | MDA-MB-231 breast 107% | RXF 393 renal 115% | SF-268 CNS 105% | SF-295 CNS 122% | SF-539 CNS 105% | UACC-257 melanoma 111% | M14 melanoma 124% | HCT-15 colon 109% | SNB-19 CNS 109% | U251 CNS 107% | PC-3 prostate 88.9% | SK-MEL-5 melanoma 108% | UACC-62 melanoma 107% | LOX IMVI melanoma 106%

Cc1cccc([N+](=O)[O-])c1Cl
inactive: DU-145 prostate 105% | K-562 leukemia 119% | MALME-3M melanoma 109% | MDA-MB-231 breast 113% | RXF 393 renal 103% | SF-268 CNS 101% | SF-295 CNS 104% | SF-539 CNS 105% | UACC-257 melanoma 105% | M14 melanoma 106% | HCT-15 colon 99.6% | SNB-75 CNS 95.2% | SNB-19 CNS 106% | U251 CNS 102% | SK-MEL-5 melanoma 98.8% | UACC-62 melanoma 105% | LOX IMVI melanoma 101% | SK-MEL-28 melanoma 107%
